Laboratory results reported in ChEMBL document CHEMBL3988442, “University of Dundee, Small-Polar-MMV Screening Library” (2021).
Among all 69,000 compounds or so, about 420 (0.61%) showed an effect of 50% or more. Shown is part of a subset that was picked to be rich in strong results.

Target: T1, Histidine--tRNA ligase (Leishmania infantum) (UniProt A4I591)
T1 sequence (whole entry): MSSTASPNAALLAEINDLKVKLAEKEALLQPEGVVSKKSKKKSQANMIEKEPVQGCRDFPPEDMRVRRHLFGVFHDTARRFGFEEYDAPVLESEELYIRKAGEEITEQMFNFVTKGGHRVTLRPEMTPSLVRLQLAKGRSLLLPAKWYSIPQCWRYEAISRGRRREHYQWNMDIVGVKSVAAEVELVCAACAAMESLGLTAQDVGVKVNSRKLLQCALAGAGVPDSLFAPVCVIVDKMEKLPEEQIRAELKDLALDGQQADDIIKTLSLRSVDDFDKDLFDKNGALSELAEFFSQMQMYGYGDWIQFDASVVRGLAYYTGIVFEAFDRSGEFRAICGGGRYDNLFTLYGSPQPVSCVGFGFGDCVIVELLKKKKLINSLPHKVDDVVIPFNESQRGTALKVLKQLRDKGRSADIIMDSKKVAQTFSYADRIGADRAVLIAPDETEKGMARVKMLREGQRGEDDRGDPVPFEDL
Assay: Leishmania infantum Histidine tRNA synthetase (LdHisRS)
Format: functional
Design: scale not given: in the data most compounds retested in dose-response had high values
Details: 30 µM

| Structure (SMILES) | Percent Effect [%] |
| --- | --- |
| Cn1c(NCCN2CCCCCC2)c(C#N)c(=O)n(C)c1=O | 24.7 |
| Cc1nc(-c2ccco2)ccc1C(=O)N1CCn2c(C)nnc2C1 | 25.4 |
| Cc1cccc2c1nc(COCC(=O)O)n2-c1ccc(N)nc1 | 1.67 |
| O=C(Nc1ccccn1)c1csc(NC2CCCC2)n1 | 28.1 |
| Cc1ccccc1CC(C)(C)NC(=O)CCOc1cccc(C(N)=O)c1 | 1.3 |
| CC(C)CC(=O)N1CC[C@H]2N(C)CC[C@@]2(C(=O)Nc2ccccc2)CC1 | 15.4 |
| CN(C)CC(=O)N1CCC2(CCc3ccc(-c4ccncc4)cc32)CC1 | 22.4 |
| Cc1ccc(-n2c(COCC(=O)O)nc3c(C)cccc32)nc1 | 25 |
| O=C(c1ccco1)N1C[C@@H]2OCCN(CCN3CCCC3)[C@@H]2C1 | 6.01 |
| Cc1ccncc1NC(=O)C1CSc2ncc(C)c(=O)n2C1 (stereo not given) | 15.4 |
| O=C(Nc1cnn(Cc2ccc(F)cc2Cl)c1)C1CC1 | 15.9 |
| Cc1cccc(CN2CCS(=O)(=O)[C@@H]3CCN(C(=O)C4CC4)CC[C@@H]32)n1 | 5.26 |
| O=C1CO[C@H]2CN(S(=O)(=O)c3ccccc3)C[C@H]2N1CC1CCCCC1 | 27.8 |
| COc1cccc(CNc2nc(C)cc(C)n2)c1OC | 21.9 |
| Cc1cc(=O)n(CC(=O)Nc2ccc(Cl)cc2)nc1C | 7.2 |
| Fc1cnc(N2CC[C@@H]3OC(COCc4cccnc4)CC[C@@H]32)nc1 (stereo not given in full) | 5.26 |
| Cc1cnc(N2C[C@@H]3CN(Cc4ccco4)CCC[C@]3(C(=O)O)C2)nc1 | 19.4 |
| CC(C)n1nc2c(cc1=O)CN(c1nc3ccccc3s1)CC2 | 18.2 |
| O=C(c1cscn1)N1CCO[C@H]2[C@@H](Oc3ccccn3)CC[C@@H]21 | 7 |
| CCOc1ccc2nc(CN3CCOC(CN)C3)ccc2c1 (stereo not given) | 13.4 |
| CC(Nc1nc(-c2ccncc2)nc2c1CCNC2)c1ccccc1 (stereo not given) | 54.1 |
| Cc1ccc(S(=O)(=O)Nc2ccc(=O)n(C)c2)c(Br)c1 | 32.7 |
| CS(=O)(=O)N1C[C@@H]2COC[C@]2(COCC(=O)N2CCCC2)C1 | 2.73 |

| Structure (SMILES) | Percent Effect [%] |
| --- | --- |
| Cc1cnc(C(=O)N2C[C@H]3CN(Cc4cccs4)C[C@H]3C2)cn1 | -3.19 |
| CN(C)CCN1C[C@@H]2CN(c3ccccc3)C[C@@H]2C1=O | 6.36 |
| c1ccc(-n2ncc(CNCC3CCCN3c3cccnn3)n2)cc1 (stereo not given) | 65.2 |
| Cn1cc(Br)cc(NC(=O)Cc2cccs2)c1=O | 34 |
| Cn1nc2c(cc1=O)CN(Cc1nc3ccccc3c(=O)[nH]1)CC2 | 24.7 |
| Cc1ccc(S(=O)(=O)N[C@H](CO)C(C)C)cc1N(C)C | 53 |
| O=C([C@H]1C[C@@H]2[C@@H](C1)OCCN2CC1CC1)N1CCCC1 | 19.3 |
| CC1=C(C#N)C(=O)NC(=O)/C1=C\c1c(C)nn(-c2ccccc2)c1O | 43.3 |
| Cc1nc(CN2CCCC2c2noc(C3CC3)n2)nc2ccccc12 (stereo not given) | 42.2 |
| O=C1CN(C(=O)c2cc(-c3ccco3)nc3c(Cl)cccc23)CCN1 | 81.7 |
| c1cnc(N2C[C@H]3CCN(CCN4CCCC4)C[C@H]3C2)cn1 | 25.7 |
| COc1c(C(=O)N2CCC(CSc3ccccc3)C2)c(C)nn1C (stereo not given) | 19.2 |
| Cc1ccccc1N1CCN(c2nc(N(C)C)nc3c2CCNC3)CC1 | 58.6 |
| CCCn1nc2c(cc1=O)CN(c1ncnc3ccsc13)CC2 | 83.8 |
| CCN1C[C@H]2CCN(C(=O)Cc3cccc(OC)c3)CC[C@H]2S1(=O)=O | 19.2 |
| Cn1cc(C(=O)N2CC[C@@H]3[C@@H]2CCN3Cc2cccc(C#N)c2)cn1 | 3 |
| Cn1nc2c(cc1=O)CN(c1nc3ccccc3s1)CC2 | 90.9 |
| COCC(=O)N1C[C@@H](OCc2cccnc2)[C@H]2OCCC[C@@H]21 | 14.6 |
| O=C([C@@H]1C[C@@H]2CCN(Cc3ccco3)C[C@H]2O1)N1CCCO1 | 15 |
| c1cncc(CN2CC[C@@H]3O[C@H](COCCN4CCCC4)CC[C@@H]32)c1 | 16 |
| CC(C)C(C)NC(=O)Nc1cccn(C)c1=O (stereo not given) | 63.4 |
| COC(=O)C1CCN(c2cc(C)nc(-c3ccncc3)n2)CC1 | 37.6 |
| CN(C)C(=O)CO[C@H]1CN(Cc2cccc(C#N)c2)[C@@H]2COC[C@H]12 | -11.4 |

| Structure (SMILES) | Percent Effect [%] |
| --- | --- |
| Cc1nccc([C@@H]2C[C@@H]3CCN(S(C)(=O)=O)C[C@H]3O2)n1 | 22.6 |
| CNC(=O)CN1CC[C@H]2CN(C(=O)c3ccccc3F)C[C@H]2C1 | 16.7 |
| Cc1cc(C(=O)Nc2cccn(Cc3ccc(F)cc3)c2=O)no1 | 20.4 |
| Cc1ccc(CN2CC[C@@H]3O[C@@H](C(=O)N4CCN(C)CC4)C[C@@H]32)cc1 | 9.62 |
| O=C(O)[C@@]12CN(c3cnccn3)C[C@@H]1CN(C1CCCC1)C2 | 21 |
| Cc1ccc(C)n1-c1ccc(C(=O)NCCNc2ncccn2)cc1 | 53 |
| Cc1cc(=O)n(C)cc1NC(=O)Cc1ccc(C(F)(F)F)cc1 | 107 |
| Cc1csc(N2CCN(C(=O)Cc3ccc(C)s3)CC2)n1 | 35.7 |
| COC(=O)CC(C1=Cc2ccccc2OC1)c1oc(C)cc(=O)c1O (stereo not given) | 23.1 |
| CCn1nc2c(cc1=O)CN(CC1CCCCO1)CC2 (stereo not given) | 0 |
| Cn1cccc1C(=O)N1CC[C@@H]2[C@@H]1CC(=O)N2CC1CCOCC1 | 19.3 |
| CCC(=O)N(C)Cc1cccc(OC(C)C)c1 | 4.46 |
| C[C@]12CCCCN(C(=O)c3ccccn3)[C@H]1CCCC(=O)N2 | 7.37 |
| Cc1cnc(N2C[C@H]3C[C@H](C(=O)N4CCN(C)CC4)N(C)[C@H]3C2)nc1 | 5.05 |
| COc1cccc(CN2C[C@@H]3COC[C@]3(COc3cccnc3)C2)c1 | 19.3 |
| COCc1nc2cc(NCc3ccncc3)ccc2o1 | 100 |
| CN(C)c1nccc(NCc2cc(-c3ccco3)n[nH]2)n1 | 34.3 |
| O=C(Nc1nccs1)c1csc(NC2CCCC2)n1 | 66.3 |
| O=C([C@@H]1C[C@@H]2CCN(Cc3ccoc3)C[C@H]2O1)N1CCCC1 | 2.73 |
| CNC(=O)[C@@]12CCO[C@@H]1CCN(S(=O)(=O)c1ccccc1)C2 | 15 |
| Cn1nc2c(cc1=O)CN(CC(=O)Nc1nccs1)CC2 | 48.2 |
| CCN1C[C@@H]2CN(C(=O)c3ccsc3)C[C@@H]2C1=O | -28.6 |
| CN1CCN(C[C@@H]2OC[C@H]3CN(CCc4ccccc4)CC[C@H]32)CC1 | 22.6 |

| Structure (SMILES) | Percent Effect [%] |
| --- | --- |
| NC(=O)c1ccccc1-n1cc(-c2cccc(C(=O)O)c2)cn1 | 52.6 |
| COCCC(=O)N1C[C@H]2CCC[C@@]2(COC)C1 | 5.77 |
| COc1ncc(C)cc1NC(=O)COCC(F)(F)F | 77.8 |
| COc1ccccc1C(=O)NC(c1ccccn1)[C@H]1CC[C@H](CN)CC1 (stereo not given in full) | 88.4 |
| c1cc(-c2ccc3c(c2)C2(CC3)CCN(c3nncs3)CC2)ccn1 | 74.2 |
| CCOc1c(CNCCCn2ccnc2)cc(Cl)cc1OC | 10 |
| CC(C)CN1C[C@@H]2OCC(=O)N(Cc3nccn3C)[C@@H]2C1 | 23 |
| Cc1ccsc1C(=O)Nc1cnn(CC(=O)NC2CCCC2)c1 | 3.23 |
| CC(NC(=O)N1CCC(c2ccccc2)CC1)c1nncn1C (stereo not given) | 13.8 |
| Cc1nc(CCN)cc(N2CCC(O)(c3ccc(Cl)cc3)CC2)n1 | 52.1 |
| CCN1c2ccc(-c3cncn3CC(=O)NC(C)(C)C)cc2CC1C (stereo not given) | 42.1 |
| O=C(c1ccco1)N1CC[C@H]2[C@H]1CCN2S(=O)(=O)C1CC1 | 5.26 |
| CC(=O)N1CCN2C[C@H](CO)[C@@H](c3ccccc3)[C@H]2C1 | 2.04 |
| CCn1nc2c(cc1=O)CN(Cc1nnc(C3CC3)o1)CC2 | 22.6 |
| Cc1ccc(C(=O)N2CCO[C@H]3[C@H](OCc4ccccn4)CC[C@@H]32)o1 | 19.3 |
| CN1CCN(c2cccc(NC(=O)NCc3csc(N(C)C)n3)c2)C1=O | 64.7 |
| N#Cc1cccc(CN2C[C@@H](NC(=O)C3CC3)[C@H]3OCCC[C@H]32)c1 | -2.75 |
| CCn1nc2c(cc1=O)CN(c1nc3ccccc3s1)CC2 | 72.7 |
| CC(C)Cn1cncc1CNC(=O)c1cccc(CC2CCNCC2)c1 | 25.6 |
| c1cncc(-c2ccc3c(c2)CCC32CCNCC2)c1 | 20 |
| O=C([C@H]1COC[C@H]2CN(CC3CC3)C[C@H]21)N1CCOCC1 | 10.3 |
| O=C(NCc1ccccn1)[C@@]12CCO[C@@H]1CCN(c1ncccn1)C2 | 15.4 |
| O=C(c1cncc(N2CCC3(CCNCC3)CC2)n1)N1CCCC1 | 18.4 |

| Structure (SMILES) | Percent Effect [%] |
| --- | --- |
| COc1ccc(-n2cc(CNC(=O)c3ccc[nH]3)nn2)cc1 | 54.2 |
| CNc1cc(-c2cccc(CN)c2)c2cc[nH]c2n1 | 68.7 |
| CN(C)C(=O)COCC1CN(Cc2ccco2)Cc2ncn(C)c21 (stereo not given) | 20.8 |
| Cc1nc(CN2CCc3nn(C)c(=O)cc3C2)oc1C | 14.9 |
| CC(=O)N1CC[C@H]2CC(=O)N(CCc3c[nH]cn3)CC[C@H]2C1 | 9.46 |
| Cc1ccc(-c2noc(CN3CCc4nn(C)c(=O)cc4C3)n2)cc1 | 70.7 |
| Cc1[nH]nc(CCC(=O)N2C[C@H]3CC[C@@H]2CN(C(=O)N(C)C)C3)c1C | 13.9 |
| Cc1nc(COC[C@@]23CCC[C@@H]2CN(Cc2nccs2)C3)cs1 | 15.8 |
| O=C(c1ccoc1)N1CC[C@@H]2O[C@H](COCc3ccccn3)CC[C@@H]21 | 7.52 |
| COc1ccccc1CN1C(=O)O[C@@H]2CN(C(C)C)C[C@@H]21 | 3.33 |
| O=C(C1CCCC1)N1C[C@@H]2CCN(c3cnccn3)C[C@@H]2C1 | 30.3 |
| CNc1[nH]nc(N)c1C(=O)Nc1ccccc1 | -15 |
| CC1CCN(c2ncc3c(n2)CN(c2ccc(F)cc2)C3=O)CC1 | 12.4 |
| O=C(c1cnccn1)N1C[C@@H]2OCC(=O)N(CC3CCCCC3)[C@@H]2C1 | 25 |
| Cc1nccn1CCCn1cncc1-c1ccc2c(c1)CCCN2C | 30.9 |
| Cn1cnc2c1CCN(Cc1csc(-c3ccc(F)cc3)n1)C2 | 10.2 |
| Cc1cc(CN2CCCC2)cc(Oc2ccc3c(c2)CC(CN)O3)c1 (stereo not given) | 12.5 |
| CN(C)C[C@H]1C[C@@H]2CN(C(=O)c3ccco3)C[C@@H]2O1 | 10.3 |
| Cc1cccc(CN2C[C@@H]3CN(C(=O)c4ccsc4)C[C@@H]3C2=O)n1 | 28.6 |
| Cn1cc(N2C(=O)C[C@@H]3[C@@H]2CCN3C(=O)c2ccco2)cn1 | 16 |
| NC(=O)Cn1cc(NC(=O)N2CCC(c3ccccc3)CC2)cn1 | 16.5 |
| NC[C@H]1CC[C@H](C(NC(=O)c2cccc(F)c2)c2ccccn2)CC1 (stereo not given in full) | 60 |
| Cc1sc2nc(CCN)nc(N(CCN(C)C)CC3CCCO3)c2c1C (stereo not given) | 4.42 |
